The text below walks through data of PubChem BioAssay AID2314 (National Center for Advancing Translational Sciences (NCATS), 2010).

Hit rate of the full screen: of about 300,000 compounds, about 37,000 (12%) were called active. This is one part of a sample in which actives are shown more often than they occur. A number with no mark means an inactive call. Rule as the data show it: active = max response mostly above about 13% (no sharp cut-off); inactive = mostly below about 14%.

The nature of this assay: Cycloheximide Counterscreen for Small Molecule Inhibitors of Shiga Toxin. Also: read at 38.3 µM for the half of the compounds with a filed dose; 0% is about no effect. The following applies: cell reporter, cycloheximide protein synthesis inhibition counterscreen; hits give high values.
As to `Cc1cc(S(=O)(=O)N2CCOCC2)ccc1OCC(=O)N1CCOCC1`, the max response was 0.946%. Consider `CCOC(=O)c1c(C)nc2c(c1C)c(=O)oc1ccccc12`, for which the max response is 14.3% (active).

For `Cc1cccc(-[n+]2c(-c3cccc(Br)c3)[nH]c3nc4ccccc4nc32)c1`, the max response is 0.81%. Consider `COC(=O)c1c(C)c(C)nc(N)c1C#N`, for which the max response was 5.15%.

For `O=C(Nc1cccc(Cl)c1Cl)c1ccccc1NC(=O)C1CC=CCC1C(=O)O` (stereo not given), the max response is 26.8% (active).

For `COc1ccc(C(C)C)cc1S(=O)(=O)Nc1ncn[nH]1`, the max response was -4.29%. To `O=C(O)COc1ccc(-c2nccc(-c3cccs3)n2)cc1` belongs -3.38%. As for `COc1cccc(COc2ccc(N(C)S(=O)(=O)c3ccccc3)cc2)c1`, the max response is -0.489%. Consider `Cc1cc(C(=O)OCC(=O)Nc2nccs2)c2ccccc2n1`, for which the max response was -4.23%. As for `COc1ccc2c(c1)c1nc3n(c(=O)c1n2CC(=O)Nc1ccccc1)CCS3`, the figure is -2.14%. With `COc1ccc(N2CCN(C(=O)c3ccc(N4CCCCS4(=O)=O)cc3)CC2)cc1`, the max response is -2.57%. Take `CCC1S/C(=N/N=C/c2ccco2)NC1=O` (stereo not given): the max response was 0.781%. As for `Cc1c(C(=O)N2CCN(c3ccc(F)cc3)CC2)oc2c1C(=O)CCC2`, the figure is -3.49%; as for `CC(=O)OCc1cc2cc(C)ccc2[nH]c1=O`, -2.45%.

For `COC(=O)c1ccc(N2CCOCC2)c(NC(=O)c2ccc(Br)o2)c1`, the max response is -2.23%. In the case of `O=C(CSc1nc2ccccc2[nH]1)c1cccs1`, the max response was 47.2% (active). As for `N/C(=N\OC(=O)COc1ccc([N+](=O)[O-])cc1)c1ccc(Br)cc1`, the figure is 6.76%. In the case of `COc1cc2c(cc1OC)CN(CC(=O)Nc1ccc(F)cc1)CC2`, the max response is -3.51%. To `CN1CCN(CCCCOc2cccc3ccccc23)CC1` belongs 2.51%. On to `O=C(c1ccc(F)cc1)N1CCCC(c2nc(-c3cccs3)no2)C1` (stereo not given), for which the max response was 20.3%. As for `COC(=O)C(C)C1Sc2ccccc2NC1=O` (stereo not given), the figure is -1.04%; as for `COc1cc([N+](=O)[O-])cc([N+](=O)[O-])c1NC(=O)N1CCOCC1`, -3.17%. Regarding `CC(C)(C)c1csc(NC2=NS(=O)(=O)c3ccccc32)n1`, the max response is 26.2% (active). With `CCS(=O)(=O)Nc1cccc(-c2cc(-c3ccccc3)c3cc(C)ccc3n2)c1`, the max response is -0.522%. Consider `O=[N+]([O-])c1cnc2ccc3ccccc3c2c1`, for which the max response was 8.23%. Turning to `COc1ccc(C(=O)O/N=C(\N)c2ccccn2)cc1[N+](=O)[O-]`, the max response is 59.4% (active). As for `COc1ccc(Cl)cc1C(=O)NCC#N`, the max response was -1.71%. With `O=C(Nc1c2c(nn1-c1ccccc1)CS(=O)(=O)C2)C1CCCC1`, the max response is -1.45%.

Consider `O=S(=O)(c1cccc(-c2cn3ccccc3n2)c1)N1CCCC1`, for which the max response was 13.9%. Regarding `NC(=O)C1CCCN(CC(=O)N2CCN(c3ccccc3)CC2)C1` (stereo not given), the max response is -4.9%.

For `Cc1ccc(CNC(=O)CCS(=O)(=O)c2ccc3c(c2)CC(C)N3C(=O)C2CC2)o1` (stereo not given), the max response is 22.1% (active). For the compound `CC(=O)c1ccc(NC(=O)CSC(=S)N2CCCC2)cc1`, the max response was 20.5% (active). To `Cc1cc(O)ccc1-c1cnc2ccccc2n1` belongs 34.4% (active); to `O=C(Nc1c2c(nc3ccccc13)CCCC2)c1ccccc1Br`, -2.17%. Take `Cc1ccc(CN(CC(=O)NC2CCCCC2)C(=O)c2csnn2)cc1`: the max response was -2.39%. In the case of `CCCCN(CC)C(=O)C1CCCN(S(=O)(=O)c2cccc3nsnc23)C1` (stereo not given), the max response is -3.7%. Take `COCCSc1nnc(NC(=O)CCS(=O)(=O)Cc2ccccc2)s1`: the max response is -1.53%. As for `C/C(=N/OC(=O)c1cccc(C(F)(F)F)c1)c1cnccn1`, the figure is -2.87%; as for `Fc1cccc(Cl)c1CSc1ccc(-c2ccco2)nn1`, 39% (active); as for `C/C(=N\NS(=O)(=O)c1ccc(Cl)cc1)c1ccc(NC(=O)c2ccco2)cc1`, 34.2% (active). Turning to `CC(=O)N/N=C/c1cc2c(cc1[N+](=O)[O-])OCO2`, the max response is -3%.

As for `COC(=O)CCNc1ccc2c(c1)OCCO2`, the max response is 48.2% (active).

With `Cn1c(=O)c(Sc2ccc(Cl)cc2)c(O)c2ccccc21`, the max response is -5.19%. To `CSc1nc2sc3c(c2c(=O)[nH]1)CCc1ccccc1-3` belongs -2.09%; to `O=C1CSC2=NCN(c3ccccc3)CN12`, 1.46%. As for `COc1ccc([N+](=O)[O-])cc1-c1nc2ccccc2nc1-c1ccccc1`, the figure is -2.38%; as for `COc1cccc(-n2c(SCC(=O)c3c[nH]c4ccccc34)nc3ccccc3c2=O)c1`, -2.32%; as for `CC1CCN(C(=O)CCNC(=O)c2ccccc2)CC1`, 31.5% (active). On to `Cc1cc(C)c(S(=O)(=O)NCC2CCC(C(=O)NCc3ccc4c(c3)OCO4)CC2)c(C)c1` (stereo not given), for which the max response was -0.416%.

As for `O=S(=O)(Nc1ccc2cn[nH]c2c1)c1ccccc1`, the max response is 5.04%. Turning to `COc1ccc(/C=C/C(=O)OCC(=O)Nc2cccc(Oc3ccccc3)c2)c(OC)c1`, the max response is -2%. Turning to `O=C(Nc1ccc2ccccc2c1)Nc1ccc2snnc2c1`, the max response is 14.6%.

With `Cc1ccc(-c2cnc(NC(=O)CCC(=O)N(C)Cc3ccccc3)n2C)cc1`, the max response was 1.02%. As to `O=C(c1cc(-c2ccccc2O)on1)N1CCCC1`, the max response was 35% (active). `CCc1ccc(NC(=O)C(=O)NNC(=O)c2cccs2)cc1`: the max response is 27.8% (active).

For `Cc1cc2c(cc1C)[n+](C)cn2CC(O)COCC1CC=CCC1` (stereo not given), the max response was -1.8%.

Turning to `O=C(NN1C(=O)C2C3C=CC(C4CC34)C2C1=O)c1ccc(Cl)cc1` (stereo not given), the max response was 3.35%.

With `C[C@@H](NC(=O)[C@@H]1Cc2ccccc2CN1)C(=O)NC1CCCC1`, the max response is -1.91%. Regarding `Cc1ccc(C(=O)NCC(=O)NCc2cc(=O)n(C)c(=O)n2C)cc1`, the max response was -0.788%.

As for `CCOc1cccc(/C=N/NC(=S)NCCN2CCOCC2)c1O`, the max response is 9.08%. Regarding `O=C(Nc1ccn(Cc2ccccc2F)n1)c1ccc(COc2ccc(Cl)cc2Cl)o1`, the max response was 15.1% (active). On to `CCc1nc2nc(C)c(NS(=O)(=O)c3ccc4c(c3)CCCC4)c(=O)n2[nH]1`, for which the max response is 1.61%. In the case of `CCOC(CNC(=O)C(=O)NCC(c1ccco1)N1CCN(c2ccc(OC)cc2)CC1)OCC` (stereo not given), the max response is -5.43%. For `O=C(NCCCN1CCOCC1)c1ccccc1NS(=O)(=O)c1ccc(F)cc1`, the max response was 16.7% (active). As for `CCCc1c(C)nc2c(Br)cccc2c1Cl`, the max response was -2.12%.

Turning to `O=C(NCCCN1CCOCC1)c1cc2c(s1)CCC2`, the max response was 15.4% (active). In the case of `Cc1cccc(N2CCN(Cc3nc(C4CC4)no3)CC2)n1`, the max response was -2.08%. With `O=c1cc(CN2CCN(S(=O)(=O)/C=C/c3ccccc3)CC2)c2ccc(O)cc2o1`, the max response was -1.39%. To `CCOc1ccccc1NC(=O)Cn1ncc2ccc([N+](=O)[O-])cc21` belongs 8.74%; to `COC(=O)c1ccc(CNC(=O)C2CCC(=O)N(Cc3ccccn3)C2)cc1` (stereo not given), -0.637%.
